Assay [1] is described as follows: NCI Yeast Anticancer Drug Screen. Data for the rad50 strain (AID 155).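 Note: 0% = growth of vehicle-only cultures of the same strain.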 As to conditions: S. cerevisiae rad50 strain growth inhibition, stronger effect = higher value. The procedure, abridged:
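Inhibition values express reduced yeast growth in compound-treated cultures relative to vehicle-treated controls.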

A short description of assay [2]: NCI Yeast Anticancer Drug Screen. Data for the mec2-1 strain (AID 157). As to conditions: S. cerevisiae mec2-1 strain, stronger effect = higher value. An outline of the steps:
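Mutant yeast (mec2-1) grown with compound; growth inhibition relative to vehicle control reported.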

A short description of assay [3]: NCI Yeast Anticancer Drug Screen. Data for the sgs1 mgt1 strain (AID 161).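 Note: 0% = growth of cultures given vehicle only.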 To be noted: S. cerevisiae sgs1 mgt1 strain, stronger effect = higher value. An outline of the steps: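 Growth of a repair-deficient yeast mutant was monitored after compound treatment and expressed as inhibition relative to vehicle-treated cultures.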
Assay [4] can be described thus: NCI Yeast Anticancer Drug Screen. Data for the cln2 rad14 strain (AID 165).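 Note: 0% = growth equal to vehicle treated cultures.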 As to conditions: S. cerevisiae cln2 rad14 strain, stronger effect = higher value. The procedure, abridged:
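Readout is yeast growth inhibition versus vehicle-treated controls, using a strain with cln2 and rad14 alterations exposed to compound.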

A short description of assay [5]: NCI Yeast Anticancer Drug Screen. Data for the bub3 strain (AID 167). As to conditions: S. cerevisiae bub3 mutant strain, stronger effect = higher value. The procedure, abridged:
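Steps: expose the mutant yeast strain to compound; grow alongside vehicle-treated cultures; measure growth; express inhibition against the vehicle cultures.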

A short description of assay [6]: NCI Yeast Anticancer Drug Screen. Data for the mlh1 rad18 strain (AID 175). To be noted: S. cerevisiae mlh1 rad18 strain growth inhibition, stronger effect = higher value. An outline of the steps: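 Genetically defined yeast (DNA repair-deficient) exposed to compounds; growth inhibition determined relative to vehicle.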
Setting [7] is: at 5.0 µM (retest, dose inferred, filed as 0.5).
Setting [8] is: at 50.0 µM (retest, dose inferred, filed as 5.0).

Several values for one entry are separate records, joined by “and”; a condition that tells them apart may be missing. Equal values may be shown once. About 79,000 compounds went through this panel and 15% of them were active in at least one assay; those are over-represented in the sample as a whole. The source holds several records for some structures; these can differ, active in one and inactive in another. Activity calls are given as the source filed them. Cut-off read from the data, not from the text of the source: active = growth inhibition above about 70%; inactive = the rest.

Consider `Cc1ccnc2c1c(=O)c1ccccc1n2C`, for which the growth inhibition in assay [1] (setting [7]) is 0% (inactive); in assay [1] (setting [8]), 86% (active); in assay [1] (at 50.0 µM), 79.1% (active); in assay [2] (setting [7]), 4% (inactive); in assay [2] (setting [8]), 28% (inactive); in assay [2] (at 50.0 µM), 60.2% (inactive). Moreover, the growth inhibition is -2% (inactive) in assay [3] (setting [7]); 35% (inactive) in assay [3] (setting [8]); 68.9% (inactive) in assay [3] (at 50.0 µM); -6% (inactive) in assay [4] (setting [7]); -3% (inactive) in assay [4] (setting [8]); 46.2% (inactive) in assay [4] (at 50.0 µM). Besides, the growth inhibition was -1% (inactive) in assay [5] (setting [7]); 12% (inactive) in assay [5] (setting [8]); 71.6% (active) in assay [5] (at 50.0 µM); 3% (inactive) in assay [6] (setting [7]); 55% (inactive) in assay [6] (setting [8]); 74.3% (active) in assay [6] (at 50.0 µM).
As for `CC1C[C@]2(C)C(=O)Nc3ccccc3[C@@H]2Nc2ccccc21` (some centres undefined), the growth inhibition in assay [1] (setting [7]) was 6% (inactive); in assay [1] (setting [8]), 36% (inactive); in assay [1] (at 50.0 µM), 91.1% (active); in assay [2] (setting [7]), 10% (inactive); in assay [2] (setting [8]), 30% (inactive); in assay [2] (at 50.0 µM), 93.8% (active). The growth inhibition was 22% (inactive) in assay [3] (setting [7]); 14% (inactive) in assay [3] (setting [8]); 93.2% (active) in assay [3] (at 50.0 µM); -6% (inactive) in assay [4] (setting [7]); 57% (inactive) in assay [4] (setting [8]); 89.5% (active) in assay [4] (at 50.0 µM). The growth inhibition in assay [5] (setting [7]) was 20% (inactive); in assay [5] (setting [8]), 73% (active); in assay [5] (at 50.0 µM), 91.5% (active); in assay [6] (setting [7]), 16% (inactive); in assay [6] (setting [8]), 43% (inactive); in assay [6] (at 50.0 µM) it was 89.2% (active).
Consider `CCOC(=O)C1=C(C(=O)c2ccc(C)cc2)C(c2cccc([N+](=O)[O-])c2)C(C(=O)c2ccc(C)cc2)=C(C(=O)OCC)N1`, for which the growth inhibition in assay [1] (setting [7]) is 4% (inactive); in assay [1] (setting [8]), 55% (inactive); in assay [1] (at 50.0 µM), 60.6% (inactive); in assay [2] (setting [7]), 3% (inactive); in assay [2] (setting [8]) it was 69% (inactive); in assay [2] (at 50.0 µM) it was 78% (active). Besides, the growth inhibition was 8% (inactive) in assay [3] (setting [7]); 47% (inactive) in assay [3] (setting [8]); 61.1% (inactive) in assay [3] (at 50.0 µM); -3% (inactive) in assay [4] (setting [7]); 2% (inactive) in assay [4] (setting [8]); 19.3% (inactive) in assay [4] (at 50.0 µM). Also, the growth inhibition in assay [5] (setting [7]) was 2% (inactive); in assay [5] (setting [8]), 61% (inactive); in assay [5] (at 50.0 µM) it was 76.2% (active); in assay [6] (setting [7]), 0% (inactive); in assay [6] (setting [8]), -17% (inactive); in assay [6] (at 50.0 µM), 78.9% (active).
In the case of `O=C(c1ccc(Cl)cc1)C(O)c1ccc(Cl)cc1` (centres undefined), the growth inhibition in assay [1] (setting [7]) was -2% (inactive) and 10% (inactive); in assay [1] (setting [8]), 27% (inactive) and 74% (active); in assay [1] (at 50.0 µM) it was 34.2% (inactive); in assay [2] (setting [7]) it was -9% (inactive) and -3% (inactive); in assay [2] (setting [8]) it was 14% (inactive) and 35% (inactive); in assay [2] (at 50.0 µM), 12.4% (inactive). For the same molecule, the growth inhibition is -2% (inactive) and 4% (inactive) in assay [3] (setting [7]); 79% (active) and 82% (active) in assay [3] (setting [8]); 55.1% (inactive) in assay [3] (at 50.0 µM); -8% (inactive) and 7% (inactive) in assay [4] (setting [7]); 67% (inactive) and 28% (inactive) in assay [4] (setting [8]); 36% (inactive) in assay [4] (at 50.0 µM). Further, the growth inhibition is -10% (inactive) and -1% (inactive) in assay [5] (setting [7]); 20% (inactive) and 45% (inactive) in assay [5] (setting [8]); 65.8% (inactive) in assay [5] (at 50.0 µM); -6% (inactive) and -12% (inactive) in assay [6] (setting [7]); 53% (inactive) and 49% (inactive) in assay [6] (setting [8]); 62.3% (inactive) in assay [6] (at 50.0 µM).
On to `COc1ccc(NC(=O)C(=O)NO)c(OC)c1`, for which the growth inhibition is 19% (inactive) in assay [1] (setting [7]); 94% (active) in assay [1] (setting [8]); 90.8% (active) in assay [1] (at 50.0 µM); -2% (inactive) in assay [2] (setting [7]); 96% (active) in assay [2] (setting [8]); 91.1% (active) in assay [2] (at 50.0 µM). The growth inhibition in assay [3] (setting [7]) was 9% (inactive); in assay [3] (setting [8]), 94% (active); in assay [3] (at 50.0 µM), 91% (active); in assay [4] (setting [7]), -10% (inactive); in assay [4] (setting [8]), 94% (active); in assay [4] (at 50.0 µM), 87.9% (active). The growth inhibition is 4% (inactive) in assay [5] (setting [7]); 93% (active) in assay [5] (setting [8]); 91.2% (active) in assay [5] (at 50.0 µM); -28% (inactive) in assay [6] (setting [7]); 95% (active) in assay [6] (setting [8]); 87.9% (active) in assay [6] (at 50.0 µM).
`O=C(/C(=C\c1ccc(Cl)c(Cl)c1)c1ccccc1)c1ccc(O)cc1`: the growth inhibition in assay [1] (setting [7]) is 51% (inactive); in assay [1] (setting [8]), 91% (active); in assay [1] (at 50.0 µM), 94% (active); in assay [2] (setting [7]), 39% (inactive); in assay [2] (setting [8]) it was 95% (active); in assay [2] (at 50.0 µM), 93.9% (active). Also, the growth inhibition in assay [3] (setting [7]) was 48% (inactive); in assay [3] (setting [8]) it was 93% (active); in assay [3] (at 50.0 µM) it was 94.1% (active); in assay [4] (setting [7]) it was 42% (inactive); in assay [4] (setting [8]), 93% (active); in assay [4] (at 50.0 µM), 92.2% (active). For the same molecule, the growth inhibition was 43% (inactive) in assay [5] (setting [7]); 94% (active) in assay [5] (setting [8]); 91.8% (active) in assay [5] (at 50.0 µM); 54% (inactive) in assay [6] (setting [7]); 92% (active) in assay [6] (setting [8]); 93.2% (active) in assay [6] (at 50.0 µM).
Take `CN(C)c1ccc(/C=C/c2cc[n+](C)c3ccccc23)cc1`: the growth inhibition was -3% (inactive) and -12% (inactive) in assay [1] (setting [7]); 81% (active) and 53% (inactive) in assay [1] (setting [8]); 95.3% (active) and 71.3% (active) in assay [1] (at 50.0 µM); 0% (inactive) and -25% (inactive) in assay [2] (setting [7]); 93% (active) and 83% (active) in assay [2] (setting [8]); 97.9% (active) and 86.2% (active) in assay [2] (at 50.0 µM). Besides, the growth inhibition in assay [3] (setting [7]) was 3% (inactive) and -10% (inactive); in assay [3] (setting [8]), 92% (active) and 88% (active); in assay [3] (at 50.0 µM) it was 93.7% (active) and 83.4% (active); in assay [4] (setting [7]), -2% (inactive) and -5% (inactive); in assay [4] (setting [8]) it was 89% (active) and 57% (inactive); in assay [4] (at 50.0 µM), 96.6% (active) and 66.7% (inactive). Besides, the growth inhibition is -3% (inactive) and -17% (inactive) in assay [5] (setting [7]); 85% (active) and 83% (active) in assay [5] (setting [8]); 97.5% (active) and 82.8% (active) in assay [5] (at 50.0 µM); -8% (inactive) and -21% (inactive) in assay [6] (setting [7]); 93% (active) and 80% (active) in assay [6] (setting [8]); 97.7% (active) in assay [6] (at 50.0 µM).
In the case of `CC1CP(c2ccccc2)(c2ccccc2)(c2ccccc2)OC1(C(=O)c1ccccc1)c1ccccc1` (centres undefined), the growth inhibition in assay [1] (setting [7]) is -1% (inactive); in assay [1] (setting [8]) it was 9% (inactive); in assay [1] (at 50.0 µM), 93.9% (active); in assay [2] (setting [7]), 8% (inactive); in assay [2] (setting [8]), 7% (inactive); in assay [2] (at 50.0 µM), 99.3% (active). Besides, the growth inhibition in assay [3] (setting [7]) is -21% (inactive); in assay [3] (setting [8]), -1% (inactive); in assay [3] (at 50.0 µM), 99.3% (active); in assay [4] (setting [7]), -9% (inactive); in assay [4] (setting [8]) it was 2% (inactive); in assay [4] (at 50.0 µM), 98.9% (active). The growth inhibition in assay [5] (setting [7]) is -1% (inactive); in assay [5] (setting [8]), 11% (inactive); in assay [5] (at 50.0 µM), 98.8% (active); in assay [6] (setting [7]), -15% (inactive); in assay [6] (setting [8]), 29% (inactive); in assay [6] (at 50.0 µM), 99.2% (active).

The values are drawn from PubChem BioAssay (NCI).
